Data from PubChem BioAssay.
Calls of active or inactive are those of the source.

Columns and labels:
[1] = binders of probe aFSTL3 on microarray, primary screen, stem cell growth factor project, biochemical, small-molecule microarray, fluorescence 635/667 (AID 1064); settings: higher = more signal;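 further: measures binding of the biotinylated anti-FSTL3 antibody to printed compounds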
[2] = binders from COS7 lysate, DM2A8 probe, primary screen, torsin A project, cell lysate, small-molecule microarray, fluorescence 635/667 (AID 1065); settings: higher = more signal, COS7 lysate expressing mutant human TOR1A
[3] = binders of probe aFGF2 on microarray, primary screen, stem cell growth factor project, biochemical, small-molecule microarray, fluorescence 635/667 (AID 1067); settings: higher = more signal;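 further: measures binding of biotinylated aFGF2 protein to printed compounds on slides; z-score merges feature fluorescence and signal-to-noise across triplicate slides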
[4] = binders of probe aFGF10 on microarray, primary screen, stem cell growth factor project, biochemical, small-molecule microarray, fluorescence 635/667 (AID 1071); settings: higher = more signal;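 further: score merges 667 nm spot intensity and signal to noise from triplicate slides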
[5] = molecular target: Neurogenic locus notch homolog protein 2 (Homo sapiens) (UniProt Q04721); test: Notch2 binders on small-molecule microarrays, primary screen, biochemical, small-molecule microarray, 635 nm fluorescence, stem cell growth factors (AID 1073); settings: Notch2 binding, higher = more signal
Chain of Neurogenic locus notch homolog protein 2 (Homo sapiens) (Q04721 whole entry, looked up, canonical isoform): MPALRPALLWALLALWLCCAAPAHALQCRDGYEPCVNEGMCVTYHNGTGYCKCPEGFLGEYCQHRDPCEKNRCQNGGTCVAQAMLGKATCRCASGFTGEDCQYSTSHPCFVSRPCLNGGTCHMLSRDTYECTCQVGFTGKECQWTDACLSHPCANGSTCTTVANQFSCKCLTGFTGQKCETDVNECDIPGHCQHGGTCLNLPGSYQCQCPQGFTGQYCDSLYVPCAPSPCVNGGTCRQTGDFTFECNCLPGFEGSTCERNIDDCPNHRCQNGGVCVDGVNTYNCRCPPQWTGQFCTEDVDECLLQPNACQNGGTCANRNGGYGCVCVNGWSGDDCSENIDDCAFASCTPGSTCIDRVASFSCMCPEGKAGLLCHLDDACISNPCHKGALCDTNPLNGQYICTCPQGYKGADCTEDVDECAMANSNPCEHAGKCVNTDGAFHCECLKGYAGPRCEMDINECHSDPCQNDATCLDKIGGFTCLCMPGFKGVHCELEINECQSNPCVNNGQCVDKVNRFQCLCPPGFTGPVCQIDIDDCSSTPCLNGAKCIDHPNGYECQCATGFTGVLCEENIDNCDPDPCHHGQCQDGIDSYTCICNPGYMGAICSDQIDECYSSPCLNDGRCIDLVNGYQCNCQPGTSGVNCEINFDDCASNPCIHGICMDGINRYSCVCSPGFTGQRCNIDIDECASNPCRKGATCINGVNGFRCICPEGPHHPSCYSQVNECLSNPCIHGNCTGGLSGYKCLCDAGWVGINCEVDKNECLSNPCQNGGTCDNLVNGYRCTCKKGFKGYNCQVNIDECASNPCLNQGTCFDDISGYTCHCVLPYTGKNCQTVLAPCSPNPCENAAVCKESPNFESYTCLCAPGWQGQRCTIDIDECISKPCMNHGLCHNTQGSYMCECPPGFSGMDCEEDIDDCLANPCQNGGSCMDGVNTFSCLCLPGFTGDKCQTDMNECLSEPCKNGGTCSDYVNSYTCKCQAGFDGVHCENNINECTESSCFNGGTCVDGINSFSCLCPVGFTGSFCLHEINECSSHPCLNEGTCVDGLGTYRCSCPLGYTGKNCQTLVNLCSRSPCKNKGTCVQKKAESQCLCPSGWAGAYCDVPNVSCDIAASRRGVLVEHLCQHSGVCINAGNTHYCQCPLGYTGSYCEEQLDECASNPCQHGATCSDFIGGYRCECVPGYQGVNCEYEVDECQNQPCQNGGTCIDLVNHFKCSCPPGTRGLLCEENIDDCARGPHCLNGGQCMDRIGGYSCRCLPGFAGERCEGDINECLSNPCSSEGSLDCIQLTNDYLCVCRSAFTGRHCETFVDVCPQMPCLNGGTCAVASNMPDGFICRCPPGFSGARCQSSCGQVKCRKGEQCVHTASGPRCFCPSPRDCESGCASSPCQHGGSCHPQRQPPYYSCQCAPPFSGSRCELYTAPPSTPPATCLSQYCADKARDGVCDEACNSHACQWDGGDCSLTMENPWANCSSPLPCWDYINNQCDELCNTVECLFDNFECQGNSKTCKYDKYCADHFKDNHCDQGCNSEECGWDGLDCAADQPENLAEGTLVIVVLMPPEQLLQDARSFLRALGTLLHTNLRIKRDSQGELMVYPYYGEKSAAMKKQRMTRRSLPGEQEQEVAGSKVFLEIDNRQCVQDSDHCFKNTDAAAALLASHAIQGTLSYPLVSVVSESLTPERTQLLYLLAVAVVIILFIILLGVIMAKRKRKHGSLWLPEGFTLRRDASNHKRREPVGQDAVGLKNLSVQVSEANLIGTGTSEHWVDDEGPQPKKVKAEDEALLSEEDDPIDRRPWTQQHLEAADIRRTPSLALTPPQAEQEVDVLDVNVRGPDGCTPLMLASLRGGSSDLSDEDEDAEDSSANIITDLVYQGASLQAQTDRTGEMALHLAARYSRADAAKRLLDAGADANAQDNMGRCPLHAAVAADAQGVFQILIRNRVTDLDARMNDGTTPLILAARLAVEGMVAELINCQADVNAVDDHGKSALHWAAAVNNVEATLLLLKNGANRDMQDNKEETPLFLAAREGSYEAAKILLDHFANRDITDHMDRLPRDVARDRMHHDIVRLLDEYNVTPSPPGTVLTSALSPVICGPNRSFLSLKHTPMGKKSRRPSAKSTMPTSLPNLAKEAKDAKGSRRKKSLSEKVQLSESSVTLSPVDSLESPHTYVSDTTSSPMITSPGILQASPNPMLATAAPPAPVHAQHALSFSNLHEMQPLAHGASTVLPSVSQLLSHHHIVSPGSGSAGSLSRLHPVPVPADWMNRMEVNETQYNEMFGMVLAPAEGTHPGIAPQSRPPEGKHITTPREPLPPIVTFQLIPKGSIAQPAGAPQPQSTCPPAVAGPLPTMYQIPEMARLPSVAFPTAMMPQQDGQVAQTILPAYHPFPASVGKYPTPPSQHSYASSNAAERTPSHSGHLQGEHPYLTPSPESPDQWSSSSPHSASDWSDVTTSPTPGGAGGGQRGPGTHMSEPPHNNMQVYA

[6] = molecular target: Pro-neuregulin-1, membrane-bound isoform (Homo sapiens) (UniProt Q02297); test: NRG1 binders on small-molecule microarrays, primary screen, psychiatric disease protein project, biochemical, small-molecule microarray, fluorescence 635/667 (AID 1075); settings: NRG1 binding, 635 nm fluorescence, higher = more signal;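 further: score combines 667 nm spot fluorescence with signal to noise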
Chain of Pro-neuregulin-1, membrane-bound isoform (Homo sapiens) (Q02297 whole entry, looked up, the tested form may be a part, canonical isoform): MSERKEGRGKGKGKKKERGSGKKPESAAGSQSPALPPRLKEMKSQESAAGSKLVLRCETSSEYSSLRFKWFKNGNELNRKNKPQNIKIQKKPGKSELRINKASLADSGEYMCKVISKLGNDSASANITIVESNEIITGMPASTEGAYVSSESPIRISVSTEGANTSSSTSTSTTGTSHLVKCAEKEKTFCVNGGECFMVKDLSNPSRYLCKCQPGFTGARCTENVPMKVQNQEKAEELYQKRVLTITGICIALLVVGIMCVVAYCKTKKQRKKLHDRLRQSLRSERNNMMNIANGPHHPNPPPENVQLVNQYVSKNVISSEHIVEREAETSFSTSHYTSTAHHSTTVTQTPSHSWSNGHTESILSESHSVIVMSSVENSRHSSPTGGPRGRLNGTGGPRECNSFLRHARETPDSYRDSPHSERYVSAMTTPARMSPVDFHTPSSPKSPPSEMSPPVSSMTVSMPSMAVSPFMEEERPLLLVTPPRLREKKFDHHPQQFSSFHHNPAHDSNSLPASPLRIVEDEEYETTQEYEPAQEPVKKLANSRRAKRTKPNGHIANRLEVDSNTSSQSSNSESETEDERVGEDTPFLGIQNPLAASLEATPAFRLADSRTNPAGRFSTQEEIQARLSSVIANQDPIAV

[7] = tested on: Neuregulin-1 EGF-like domain; test: binders of neuregulin-1 EGF-like domain, primary screen, biochemical, small-molecule microarray, 635 nm fluorescence (AID 1081); settings: small-molecule microarray binding, higher = more signal;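 further: binding of the protein to compounds printed on small-molecule microarray slides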
[8] = FRG1 promoter luciferase signal modulators, primary screen, FRG1 inhibition for FSHD, cell-based, C2C12 myotubes, firefly/Renilla luciferase, luminescence (AID 1084); settings: higher = more signal, called active from +8 up or from −8 down
[9] = binders of probe aFST on microarray, primary screen, stem cell growth factor project, biochemical, small-molecule microarray, fluorescence 635/667 (AID 1086); settings: higher = more signal;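 further: score merges 667 nm fluorescence with signal-to-noise of each printed compound spot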
[10] = binders of probe aHhip on microarray, primary screen, stem cell growth factor project, biochemical, small-molecule microarray, fluorescence 635/667 (AID 1087); settings: higher = more signal;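 further: score merges spot fluorescence at 667nm with spot signal to noise ratio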
[11] = tested on: PRMT1 (protein arginine N-methyltransferase 1); test: PRMT1 binders on small-molecule microarrays, primary screen, biochemical, small-molecule microarray, 635 nm fluorescence (AID 1088); settings: small-molecule microarray binding, higher = more signal;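 further: binding of Prmt1 protein to compounds spotted on small-molecule microarray slides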
[12] = yeast growth modulation, basal conditions, primary screen, YJM789 clinical isolate, OD600, 24 h (AID 1089);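 further: growth of clinical yeast isolate S. cerevisiae YJM 789 seeded 1000 cells per well; test concentration not given here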; settings: S. cerevisiae YJM789 growth, higher = more signal, called active from +8 up or from −8 down
[13] = fission yeast growth modulation, primary screen, strain 972, OD600, 24 h, no modulator (AID 1090);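 further: basal condition with compound alone and no growth modifier present; test concentration not given here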; settings: S. pombe 972 growth, higher = more signal, called active from +8 up or from −8 down
[14] = S. cerevisiae growth modulation with rapamycin, primary screen, strain BY4716, OD600, 96 h (AID 1091); settings: higher = more signal, called active from +8 up or from −8 down; further: test concentration not given here
[15] = molecular target: Torsin-1A-interacting protein 2 (Homo sapiens) (UniProt Q8NFQ8); test: LULL1 binders on small-molecule microarray, primary screen, cell lysate, human LULL1 lysate, 635/667 nm fluorescence (AID 1092); settings: hLULL1 lysate binding, 635 nm fluorescence, higher = more signal;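 further: probe is lysate of COS7 cells overexpressing human LULL1; score merges per-feature 667 nm fluorescence with signal-to-noise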
Chain of Torsin-1A-interacting protein 2 (Homo sapiens) (Q8NFQ8 whole entry, looked up): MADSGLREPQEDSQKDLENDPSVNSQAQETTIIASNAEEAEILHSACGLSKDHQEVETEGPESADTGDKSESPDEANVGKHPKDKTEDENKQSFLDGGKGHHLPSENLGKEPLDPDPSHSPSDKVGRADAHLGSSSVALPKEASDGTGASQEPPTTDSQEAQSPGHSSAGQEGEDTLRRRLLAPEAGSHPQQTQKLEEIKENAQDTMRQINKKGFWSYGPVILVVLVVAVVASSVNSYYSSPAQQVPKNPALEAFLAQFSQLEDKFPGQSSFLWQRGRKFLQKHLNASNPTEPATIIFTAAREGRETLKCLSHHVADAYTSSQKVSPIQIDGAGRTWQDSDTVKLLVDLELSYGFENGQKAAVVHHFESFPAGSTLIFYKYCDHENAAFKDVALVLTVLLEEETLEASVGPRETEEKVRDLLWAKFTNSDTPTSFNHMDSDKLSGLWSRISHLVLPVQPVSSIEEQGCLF

[16] = E. coli growth modulation, two-sided OD650, primary screen, E. coli filamentation project, strain DRC41, 24 h (AID 1093); settings: OD650, 24 h, higher = more signal, called active from +8 up or from −8 down;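 further: MC1000 strain lacking acrAB efflux and sulA so SOS filamentation is blocked; test concentration not given here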
[17] = small-molecule microarray binders of probe aLefty2, primary screen, biochemical, biotinylated probe, 635/667 nm fluorescence (AID 1094); settings: higher = more signal;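 further: score merges spot fluorescence near 667 nm with spot signal-to-noise ratio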
[18] = tested on: Noggin (protein binding on small-molecule microarray); test: Noggin binders on small-molecule microarray, primary screen, biochemical, 635/667 nm fluorescence (AID 1095); settings: 635 nm fluorescence, higher = more signal;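 further: score merges 667 nm feature fluorescence with signal to noise over triplicate slides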
[19] = molecular target: Neurogenic locus notch homolog protein 3 (Homo sapiens) (UniProt Q9UM47); test: NOTCH3 binders on small-molecule microarray, primary screen, biochemical, 635/667 nm fluorescence (AID 1096); settings: NOTCH3 binding, 635 nm fluorescence, higher = more signal
[20] = small-molecule microarray binders of probe aEGFR, primary screen, biochemical, biotinylated probe, 635/667 nm fluorescence (AID 1097); settings: higher = more signal;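 further: probe is a biotinylated anti-EGFR antibody binding compounds printed on slides; score combines fluorescence near 667 nm and signal to noise of each spot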

SMILES	composite z-score [1]	composite z-score [2]	composite z-score [3]	composite z-score [4]	composite z-score [5]	composite z-score [6]	composite z-score [7]	z-score [8]	composite z-score [9]	composite z-score [10]	composite z-score [11]	z-score [12]	z-score [13]	z-score [14]	composite z-score [15]	z-score [16]	composite z-score [17]	composite z-score [18]	composite z-score [19]	composite z-score [20]
COc1ccc(C#Cc2ccc3c(c2)[C@]2(C(=O)N3)[C@H](c3ccccc3OCCO)N3[C@H](c4ccccc4)[C@H](c4ccccc4)OC(=O)[C@H]3[C@@H]2C(=O)NC[C@H](O)c2ccccc2)cc1	-0.38	0.203	-0.0628	0.146	1	0.698	1.27	0.621 (inactive)	0.469	0.21	1.54	2.42 (inactive)	2.18 (inactive)	2.92 (inactive)	3	2.11 (inactive)	-0.0168	1.58	1.08	0.095
C=CCNC(=O)[C@H]1[C@@H]2C(=O)O[C@@H](c3ccccc3)[C@@H](c3ccccc3)N2[C@@H](c2ccc(O)cc2)[C@]12C(=O)Nc1ccccc12	0.318	0.111	-0.0628	-0.519	-1.15	0.992	1.09	-2.15 (inactive)	-0.228	0.0749	1.05	1.14 (inactive)	0.118 (inactive)	1.37 (inactive)	2.75	1.68 (inactive)	-0.193	-0.0122	-0.537	-0.177
COCCOC(=O)N1C(=O)[C@@]2(c3cc(C#CCNC(N)=O)ccc31)[C@H](C(=O)Nc1nc3ccccc3s1)[C@H]1C(=O)O[C@H](c3ccccc3)[C@H](c3ccccc3)N1[C@@H]2c1ccc(O)cc1	-0.145	0.215	-0.0284	0.46	0.968	0.882	0.595	0.709 (inactive)	0.501	0.0373	1.47	1.45 (inactive)	1.16 (inactive)	1.32 (inactive)	1.35	-0.264 (inactive)	-0.103	0.939	0.986	0.0654
COCCOC(=O)N1C(=O)[C@@]2(c3cc(C#CCNC(N)=O)ccc31)[C@H](C(=O)N1CCN(c3ncccn3)CC1)[C@H]1C(=O)O[C@H](c3ccccc3)[C@H](c3ccccc3)N1[C@@H]2c1ccc(O)cc1	-1.35	0.0122	-0.282	-0.129	-1.15	-0.37	-0.475	-1.04 (inactive)	-0.874	-0.769	-0.479	-0.357 (inactive)	-0.562 (inactive)	0.0816 (inactive)	1.37	-0.324 (inactive)	-0.547	-1.27	-0.637	-0.384
CCOC(=O)C1=CCC(c2cccn2C(=O)OC(C)(C)C)N(S(=O)(=O)c2ccc(C)cc2)C1 (stereo not given)	1.3	0.42	0.0267	0.243	0.884	1.7	1.18	-2.99 (inactive)	0.67	1.07	1.48	-0.0556 (inactive)	0.69 (inactive)	0.382 (inactive)	3.36	-0.0304 (inactive)	0.194	0.205	1	-0.0004
O=C1C[C@@](C(=O)NCC(F)(F)F)(c2ccc([N+](=O)[O-])cc2)[C@@H](c2ccc(CO)cc2I)N1CC12CC3CC(CC(C3)C1)C2	-0.405	-0.0271	-0.106	0.121	0.729	1.01	1.23	-2.99 (inactive)	1.08	-0.239	1.55	-1.36 (inactive)	-0.301 (inactive)	21.1 (active)	2.73	0.548 (inactive)	-0.189	0.515	0.978	-0.206
Cc1ccc(S(=O)(=O)N2[C@@H](c3ccccc3)C(C(=O)O)=CC[C@H]2c2ccc(F)cc2)cc1	-0.191	1.32	0.174	1.41	-0.0595	-0.0826	1.33	-2.75 (inactive)	0.654	-0.252	1.26	-0.485 (inactive)	0.364 (inactive)	0.311 (inactive)	4.08	-0.0865 (inactive)	-0.0803	-0.0184	0.76	-0.241
CC(C)(C)OC(=O)CC[C@@]1(C(=O)N2CCOCC2)N=C(c2ccc(OCCCO)cc2)O[C@@H]1c1ccccc1CN=[N+]=[N-]	0.12	0.161	0.254	0.674	1.1	1.88	1.31	3.86 (inactive)	0.694	0.186	1.38	-0.335 (inactive)	-0.183 (inactive)	-0.654 (inactive)	3.83	0.675 (inactive)	0.313	1.06	0.985	0.103
COc1ccc(-c2cc3c(c(CCc4ccccc4)n2)[Si](C(C)C)(C(C)C)O[C@H]3c2ccccc2)cn1	-0.605	-0.678	-0.0754	0.0306	0.135	0.371	-0.598	0.0071 (inactive)	0.16	-0.164	0.469	0.646 (inactive)	-0.0525 (inactive)	1.23 (inactive)	-0.0354	-1.12 (inactive)	-0.213	0.75	0.439	-0.0749
C[N+](C)(C)CCCC[C@@H]1NC(=O)[C@H]2C[C@@H](C(=O)O)[C@@H](c3ccc(O)cc3)N2C1=O	0.348	0.211	-0.133	-0.0114	0.288	0.45	1.3	4.06 (inactive)	-0.166	-0.199	0.777	-1.56 (inactive)	-1.28 (inactive)	-0.5 (inactive)	2.61	1.26 (inactive)	-0.0481	0.447	0.5	-0.158
